Compound activity deposited in PubChem by several laboratories.
BoNT F protease = BoNT/F light chain protease inhibitors, primary screen, biochemical, flow cytometry, MLPCN library. Botulinum neurotoxin type F light chain protease (Clostridium botulinum). Multiplex microsphere protease cleavage assay. inhibition, % at 10 µM. actives 0.22% (n = 360,000); in the data active means inhibition above about 35%, passing the limit was not always enough; inconclusive means no clear call, values can overlap the other calls; further: plate controls were buffer without enzyme for full effect and enzyme alone for no effect
TcdB GH inh = TcdB glycohydrolase inhibitors, primary screen, biochemical, single point, plate reader; Toxin B (Clostridioides difficile), P18177; TcdB glycohydrolase enzymatic assay; inhibition, % at 9.99 µM; actives 0.24% (n = 350,000); AID 652162, 2013; in the data active means inhibition above about 10%
BoNT A protease = BoNT/A light chain protease inhibitors, primary screen, biochemical, flow cytometry, MLPCN library; inhibition, % at 10 µM; AID 588499, 2011; multiplex microsphere protease substrate cleavage; actives 0.17% (n = 360,000); further: plate controls were buffer without enzyme for full effect and enzyme alone for no effect
Anthrax LF inh2 = Bacillus anthracis LF protease inhibitors, primary screen, biochemical, multiplex microsphere, MLPCN library. Lethal factor (Bacillus anthracis), P15917. AID 588501, 2011. actives 0.12% (n = 360,000). multiplex microsphere protease cleavage assay. inhibition, % at 10 µM; further: plate controls were buffer without enzyme for full effect and enzyme alone for no effect
Bead autofluor = counter-screen for toxin protease inhibitors: compound fluorescence; compound autofluorescence counterscreen, microsphere flow cytometry; stronger effect = higher value; actives 3.1% (n = 360,000); fluorescence intensity (concentration not given with the values); in the data active means fluorescence intensity above about 16000; inconclusive means no clear call, values can overlap the other calls
The depositor's hits bear a star. The full list was thinned out, with hits kept by preference. Unless noted, no stated cut-off is given here; in the data, active means inhibition above about 30%; inconclusive means no clear call, values can overlap the other calls; inactive means below that.

For Cc1noc(C)c1NC(=O)N(C)C[C@@H]1Oc2ccc(NC(=O)NC3CCCCC3)cc2C(=O)N([C@@H](C)CO)C[C@@H]1C the results were TcdB GH inh 1.
CC1CCCC(C)N1C(=O)C1CC(c2ccc(F)cc2)=NO1 (stereo unspecified) was read as BoNT F protease -4, BoNT A protease -3, Anthrax LF inh2 0 and Bead autofluor 17330*.
`C[C@@H]1CN([C@H](C)CO)C(=O)c2cc(NC(=O)c3ccncc3)ccc2O[C@@H](C)CCCCO[C@@H]1CN(C)S(=O)(=O)c1ccc(F)cc1` gave TcdB GH inh -2.
`CCN1C(=O)CSc2ccc(C(=O)OC)cc21` gave BoNT F protease -7, TcdB GH inh 1, BoNT A protease 0, Anthrax LF inh2 -3 and Bead autofluor 5924.
`CCNc1oc(-c2ccc(OC)cc2)nc1S(=O)(=O)c1ccc(Br)cc1` gave BoNT F protease -7, BoNT A protease inconclusive, Anthrax LF inh2 -1 and Bead autofluor 21449*.
For CC(=O)NCCc1nc2cc(NS(=O)(=O)c3ccc(Cl)cc3)ccc2n1C the results were BoNT F protease -9, TcdB GH inh 2, BoNT A protease 0, Anthrax LF inh2 10 and Bead autofluor 3210.
Screening O=C(O)CCc1ccc(S(=O)(=O)NCCc2ccccc2)cc1 returned BoNT F protease 0, BoNT A protease -3, Anthrax LF inh2 1 and Bead autofluor 20869*.
`O=C1c2ccccc2C(=O)C12Cc1ccccc1N1CCN(c3ccccc3)CC12` (stereo unspecified) gave BoNT F protease 0, BoNT A protease 0, Anthrax LF inh2 -11 and Bead autofluor 4508.
For COc1cccc(-c2cc(C(=O)Nc3ccccc3SC)no2)c1 the results were BoNT F protease -1, BoNT A protease inconclusive, Anthrax LF inh2 1 and Bead autofluor 16463*.
Screening CCOC(=O)c1ccc(NC(=O)C(CC)(CC)C(=O)OCC)cc1 returned BoNT F protease -9, BoNT A protease -4, Anthrax LF inh2 2 and Bead autofluor 18219*.
CCN(CC)CCNC(=O)c1c(C)oc2cc(Br)c(OC)cc12 was read as BoNT F protease 7, BoNT A protease 4, Anthrax LF inh2 -4 and Bead autofluor 21610*.
CC(C)NC(=O)N[C@@H]1CC[C@@H](CCNC(=O)C2CCC2)O[C@@H]1CO was read as TcdB GH inh 1.
`CCOC(=O)/C(C(N)=NCCO)=C(/O)c1ccccc1` gave BoNT F protease -1, BoNT A protease -1, Anthrax LF inh2 -4 and Bead autofluor 17067*.
`Cc1noc(C)c1NC(=O)N(C)C[C@@H]1Oc2ccc(NC(=O)CCN3CCOCC3)cc2CC(=O)N([C@@H](C)CO)C[C@@H]1C` gave TcdB GH inh -8.
Screening COc1ccc(N(CC(=O)N/N=C/c2ccc(-c3ccc([N+](=O)[O-])cc3)o2)S(=O)(=O)c2ccc(C)cc2)cc1Cl returned BoNT F protease 42*, BoNT A protease 56*, Anthrax LF inh2 44* and Bead autofluor 2649.
C[C@@H]1CN([C@H](C)CO)C(=O)c2cc(C#CC3(O)CCCC3)cnc2O[C@@H]1CN(C)C(=O)CC1CC1 was read as TcdB GH inh 1.
For COc1ccc(C(=O)Nc2ccc(S(=O)(=O)N3CCc4ccccc43)cc2)cc1 the results were BoNT F protease -6, BoNT A protease -1, Anthrax LF inh2 -3 and Bead autofluor 16637*.
`C[C@@H]1CN([C@H](C)CO)C(=O)c2cc(NC(=O)Nc3ccc(F)cc3)ccc2O[C@@H]1CN(C)S(=O)(=O)c1ccc(F)cc1` gave TcdB GH inh -1.
For COc1ccc(C(=O)NCc2ccccc2OC)cc1 the results were BoNT F protease 2, TcdB GH inh 0, BoNT A protease 6, Anthrax LF inh2 -4 and Bead autofluor 21799*.
For COc1ccc2[nH]c3c(=O)n(CCCCC(=O)N4CCC(C(N)=O)CC4)c(=S)[nH]c3c2c1 the results were BoNT F protease 1, TcdB GH inh 5, BoNT A protease inconclusive, Anthrax LF inh2 2 and Bead autofluor 20373*.
Cc1ccc(S(=O)(=O)NCC(=O)N2CCCC2)cc1 was read as BoNT F protease -2, BoNT A protease inconclusive, Anthrax LF inh2 2 and Bead autofluor 16845*.
`CCn1c(SCC(=O)NCc2ccco2)nc2ccccc2c1=O` gave BoNT F protease -4, TcdB GH inh -3, BoNT A protease -1, Anthrax LF inh2 -2 and Bead autofluor 4683.
COc1cccc(NC(=O)Nc2ccc3c(c2)C(=O)N(C)C[C@@H](OC)[C@H](C)CN(CCC(F)(F)F)[C@H](C)CO3)c1 was read as TcdB GH inh -3.
Screening CCCN1C(=O)CC(Sc2ncccc2C(=O)O)C1=O (stereo unspecified) returned BoNT F protease 6, TcdB GH inh 0, BoNT A protease -1, Anthrax LF inh2 2 and Bead autofluor 4775.
CCCNC(=O)N1CC2(C1)[C@H](c1ccccc1)[C@H](CO)N2CC1CC1 was read as TcdB GH inh 0.
Screening CC(C)(C)OC(=O)N[C@@H](Cc1c[nH]c2ccccc12)c1nnc(SCC(N)=O)o1 returned BoNT F protease 3, BoNT A protease 0, Anthrax LF inh2 -8 and Bead autofluor 8304.
Screening O=C(Nc1nc(-c2ccccc2)cs1)C1CCCCN1S(=O)(=O)c1ccc(Cl)cc1 (stereo unspecified) returned BoNT F protease -5, TcdB GH inh 2, BoNT A protease 1, Anthrax LF inh2 -5 and Bead autofluor 16281*.
Nc1c(C(=O)NCc2ccc(F)cc2)c2nc3ccccc3nc2n1CCCN1CCOCC1 was read as BoNT F protease -2, BoNT A protease 4, Anthrax LF inh2 2 and Bead autofluor 23744*.
Screening O=c1onc(-c2ccccc2)n1Cc1ccc([N+](=O)[O-])cc1 returned BoNT F protease -1, TcdB GH inh 10*, BoNT A protease 0, Anthrax LF inh2 4 and Bead autofluor 2987.
For COc1ccc(CC(=O)Nc2c3c(nn2-c2ccccc2C)CS(=O)C3)cc1 (stereo unspecified) the results were BoNT F protease 0, BoNT A protease 0, Anthrax LF inh2 0 and Bead autofluor 20787*.
For COc1ccc(C(=O)N(Cc2ccccc2)Cc2cc3cc4c(cc3[nH]c2=O)OCCO4)cc1 the results were BoNT F protease -5, BoNT A protease -6, Anthrax LF inh2 1 and Bead autofluor 22249*.
`CCN1CCN(C(=O)c2ccccc2N(Cc2ccccc2)S(C)(=O)=O)CC1` gave BoNT F protease 1, BoNT A protease 2, Anthrax LF inh2 0 and Bead autofluor 21470*.
Screening N#CC(c1ccc(Cl)cc1)c1ccc2c(C(F)(F)F)cc(C(F)(F)F)nc2n1 (stereo unspecified) returned BoNT F protease 0, BoNT A protease 1, Anthrax LF inh2 -2 and Bead autofluor 2814.
`O=C(O)CCC(=O)Nc1ccccc1C(=O)NC1CCCCC1` gave BoNT F protease -10, BoNT A protease 0, Anthrax LF inh2 -1 and Bead autofluor 2663.
